# Source: the supplement of paper PMC4466140
# B1: unnamed (peptide)
# chain: AGKRRLPLVRFKASD
# Target: ScPex13
# Assay: SPOT peptide array binding signal intensity (averaged, normalized) (arbitrary units (background-subtracted, floor 0; scale differs between SH3 domains)); higher = stronger binding of the SH3 domain to the peptide
# Outline: (§1)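 Peptides were synthetic 15-mers on cellulose membranes, with every cysteine replaced by serine. They were incubated overnight at 4°C with GST-SH3 domains from four yeast species at 10 μg/ml in TBS-based blocking buffer. Binding signal, the replicate-averaged normalized and background-subtracted spot intensity, is in arbitrary units that differ between domains.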
row,Binder,SPOT peptide array binding signal intensity
1,B1,6.75

# Target: ScRvs167
# Assay: as above
# Outline: as §1
row,Binder,SPOT peptide array binding signal intensity
1,B1,364

# Target: ScSho1
# Assay: as above
# Outline: as §1
row,Binder,SPOT peptide array binding signal intensity
1,B1,2030

# Target: ScSla1-D1-D2
# Assay: as above
# Outline: as §1
row,Binder,SPOT peptide array binding signal intensity
1,B1,1180

# Target: ScSla1-D3
# Assay: as above
# Outline: as §1
row,Binder,SPOT peptide array binding signal intensity
1,B1,9.75

# Target: SpAbp1-D1
# Assay: as above
# Outline: as §1
row,Binder,SPOT peptide array binding signal intensity
1,B1,592

# Target: SpBbc1
# Assay: as above
# Outline: as §1
row,Binder,SPOT peptide array binding signal intensity
1,B1,5.25

# Target: SpBzz1-D1
# Assay: as above
# Outline: as §1
row,Binder,SPOT peptide array binding signal intensity
1,B1,180

# Target: SpBzz1-D2
# Assay: as above
# Outline: as §1
row,Binder,SPOT peptide array binding signal intensity
1,B1,1

# Target: SpCyk3
# Assay: as above
# Outline: as §1
row,Binder,SPOT peptide array binding signal intensity
1,B1,67

# Target: SpHof1
# Assay: as above
# Outline: as §1
row,Binder,SPOT peptide array binding signal intensity
1,B1,481

# Target: SpHof1-2
# Assay: as above
# Outline: as §1
row,Binder,SPOT peptide array binding signal intensity
1,B1,99.5

# Target: SpHof1-3
# Assay: as above
# Outline: as §1
row,Binder,SPOT peptide array binding signal intensity
1,B1,412

# Target: SpHse1
# Assay: as above
# Outline: as §1
row,Binder,SPOT peptide array binding signal intensity
1,B1,536

# Target: SpLsb1
# Assay: as above
# Outline: as §1
row,Binder,SPOT peptide array binding signal intensity
1,B1,17

# Target: SpLsb4
# Assay: as above
# Outline: as §1
row,Binder,SPOT peptide array binding signal intensity
1,B1,354

# Target: SpMyo1
# Assay: as above
# Outline: as §1
row,Binder,SPOT peptide array binding signal intensity
1,B1,3.5

# Target: SpNbp2
# Assay: as above
# Outline: as §1
row,Binder,SPOT peptide array binding signal intensity
1,B1,1010

# Target: SpPex13
# Assay: as above
# Outline: as §1
row,Binder,SPOT peptide array binding signal intensity
1,B1,42.5

# Target: SpRvs167
# Assay: as above
# Outline: as §1
row,Binder,SPOT peptide array binding signal intensity
1,B1,248

# Target: SpSla1-D1-D2
# Assay: as above
# Outline: as §1
row,Binder,SPOT peptide array binding signal intensity
1,B1,4

# Target: SpSla1-D3
# Assay: as above
# Outline: as §1
row,Binder,SPOT peptide array binding signal intensity
1,B1,17.5
